Giardia FBPA inh-1 = Giardia lamblia aldolase inhibition; purified Giardia FBPA; actives 0.71% (n = 290,000); AID 2451; Potency, µM (doses to about 59.6 µM), for the others: top-dose activity, negative = inhibition, most hits filed as inhibitors; A8B2U2; further: potency means the concentration at half of the fitted maximal effect; on the % scale 0 is the no-effect control and ±100 the full control effect; nearly all actives have a fitted effect of over 55% in size
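Giardia FBPA (40 nM reagent) was preincubated 10 min at RT with compound (up to 57.5 uM final), then substrate plus GAPDH/TPI/NAD/arsenate coupling system with diaphorase/resazurin was added; resorufin fluorescence (525/598 nm) was read after 20 min.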
NS1 inh = influenza NS1 inhibition; Potency, µM (titrated, usually from 46.1 µM), inactives show at the top dose activity, positive = more growth; actives 0.4% (n = 270,000); calls by dose curve; further: potency means the concentration at half of the fitted maximal effect; actives are rising curves; nearly all actives have a fitted effect of over 50% in size
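Compounds were scored for reversing the slow growth caused by influenza A NS1 in S. cerevisiae, measured by optical density at 600 nm. Assay medium contained 2% galactose at pH 6.0; NS1-free yeast of the same strain were the positive control.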
Shiga inhibitor = inhibitors of Shiga toxin in Vero cells | inhibition, % at 38.7 µM | actives 9.2% (n = 290,000) | Vero cells, Shiga toxin protein synthesis inhibition reporter; in the data active means inhibition mostly above about 28%, no sharp cut-off; inactive means mostly below about 43%; further: 0% is about no effect
CHX counter = affects cycloheximide protein synthesis inhibition readout, counter-screen; cell reporter, cycloheximide protein synthesis inhibition counterscreen; max response, %; actives 12% (n = 300,000); in the data active means max response mostly above about 13%, no sharp cut-off; inactive means mostly below about 14%; further: read at 38.3 µM for the half of the compounds with a filed dose; 0% is about no effect
LmPK inh = blocks Leishmania mexicana pyruvate kinase activity; Q27686; purified LmPK, Kinase-Glo ATP luminescence, 1 h; Potency, µM (top dose mostly 57.5 µM), without a hit: at the highest dose activity change, negative = inhibition, hits mostly inhibitors; actives 0.37% (n = 290,000); AID 1721; further: potency means the concentration at half of the fitted maximal effect; on the % scale 0 is the no-effect control and ±100 the full control effect
Target sequence (Q27686 whole entry, looked up): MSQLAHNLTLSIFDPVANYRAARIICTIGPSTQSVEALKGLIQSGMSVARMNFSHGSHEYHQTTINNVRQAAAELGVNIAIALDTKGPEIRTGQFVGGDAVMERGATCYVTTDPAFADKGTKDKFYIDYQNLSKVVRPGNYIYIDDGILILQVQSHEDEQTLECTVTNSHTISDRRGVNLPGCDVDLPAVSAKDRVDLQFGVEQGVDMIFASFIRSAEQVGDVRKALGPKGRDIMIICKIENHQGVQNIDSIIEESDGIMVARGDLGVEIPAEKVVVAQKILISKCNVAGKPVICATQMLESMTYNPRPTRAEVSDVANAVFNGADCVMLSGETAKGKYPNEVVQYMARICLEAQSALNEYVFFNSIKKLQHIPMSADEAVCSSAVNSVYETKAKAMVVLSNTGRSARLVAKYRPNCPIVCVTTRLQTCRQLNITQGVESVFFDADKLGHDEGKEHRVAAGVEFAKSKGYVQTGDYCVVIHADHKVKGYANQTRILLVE
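qHTS format; LmPK 0.1 nM; substrates PEP 0.5 mM and ADP 0.1 mM. One-hour room-temperature incubation, then coupled luciferase luminescence; 0.5 nM enzyme wells mark activation.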
Giardia growth = Giardia lamblia growth inhibition. shares compounds with Giardia FBPA inh-1. Giardia lamblia trophozoite growth inhibition. Potency, µM (top dose mostly 57.5 µM), without a hit: at the highest dose activity change, negative = inhibition, actives largely listed as inhibitors. actives 5% (n = 1,500);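 further: potency means the concentration at half of the fitted maximal effect; trophozoites exposed to compound for 48 h at 37 °C; on the % scale 0 is the no-effect control and ±100 the full control effect; nearly all actives have a fitted effect of over 70% in size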
Mammalian tox = counter-screen for Giardia aldolase inhibitors: mammalian cell toxicity; shares compounds with Giardia FBPA inh-1; mammalian cell viability counter-screen, qHTS; Potency, µM (highest dose often 57.5 µM), for inactives: at the top dose viability change, negative = toxicity, hits mostly inhibitors; actives 4% (n = 1,500); AID 2786;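 further: Chinese hamster ovary cells used as mammalian cytotoxicity surrogate; viability measured as cellular ATP by luminescence; potency means the concentration at half of the fitted maximal effect; compound exposure lasted 48 h before reading; on the % scale 0 is the no-effect control and ±100 the full control effect; nearly all actives have a fitted effect of over 60% in size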
Giardia FBPA inh-2 = confirmation of Giardia fructose-bisphosphate aldolase inhibitors. shares compounds with Giardia FBPA inh-1. purified Giardia aldolase enzyme activity, qHTS. Potency, µM (top dose mostly 57.5 µM), for inactives: top-dose activity change, negative = inhibition, hits mostly inhibitors. actives 5% (n = 1,500). AID 2787; further: potency means the concentration at half of the fitted maximal effect; on the % scale 0 is the no-effect control and ±100 the full control effect; nearly all actives have a fitted effect of over 45% in size
Rabbit FBPA inh = selectivity test for Giardia aldolase inhibitors: rabbit aldolase. shares compounds with Giardia FBPA inh-1. Rabbit muscle FBPA enzyme inhibition, selectivity counter-screen. Potency, µM (titrated, usually from 57.5 µM), for the others: at the top dose activity, negative = inhibition, most hits filed as inhibitors. actives 4% (n = 1,500). AID 2794; further: potency means the concentration at half of the fitted maximal effect; on the % scale 0 is the no-effect control and ±100 the full control effect; nearly all actives have a fitted effect of over 60% in size
GAPDH coupling = counter-screen for Giardia aldolase inhibitors: GAPDH coupling enzyme | shares compounds with Giardia FBPA inh-1 | GAPDH coupling enzyme counterscreen, biochemical, qHTS | Potency, µM (highest dose often 57.5 µM), inactives show at the highest dose activity change, negative = inhibition, most hits filed as inhibitors | actives 6% (n = 1,500) | AID 2795; further: potency means the concentration at half of the fitted maximal effect; on the % scale 0 is the no-effect control and ±100 the full control effect; nearly all actives have a fitted effect of over 55% in size
* marks the source's active call; other numbers are inactive results; u = inconclusive; x = not tested or not shown; [ ] = remark or other dose. This is a sample that favours compounds with a hit; in the whole collection about 14% have one here. Unless noted, the call rests on the fitted dose curve; in most records, active means well fitted curve in the direction sought with a large enough effect; inconclusive means small, poorly fitted or top-dose-only effect, or another doubt; inactive means no such curve, though single readings can be large; an effect the other way counts as inactive or inconclusive.

SMILES | Giardia FBPA inh-1 | NS1 inh | Shiga inhibitor | CHX counter | LmPK inh | Giardia growth | Mammalian tox | Giardia FBPA inh-2 | Rabbit FBPA inh | GAPDH coupling
O=C(CCN1CCN(CCO)CC1)N1c2ccccc2Sc2ccc(C(F)(F)F)cc21 | 7.9µM* | -2% | -9 | -2 | -11% | -14% | 2% | -3% | 0% | 2%
Cc1cc(=O)n2cccc(O)c2n1 | 20µM* | 4% | 14 | -2 | -2% | 126% | -2% | -28% | u | u
NS(=O)(=O)c1ccc(CNC(=S)Nc2ccc(F)c(Cl)c2)cc1 | -15% | x | -11 | 7 | 3% | x | x | x | x | x
O=C(C1CCCN(Cc2ccccc2[N+](=O)[O-])C1)N1CCCC1 (centres undefined) | 28µM* | 1% | -15 | -3 | -4% | u | 3% | 5% | 4% | -1%
CN1C(=O)/C(=C2\SC(=S)N(NC(=O)c3cccnc3)C2=O)c2ccccc21 | 7.1µM* | -32% | -2 | -2 | 2% | 11µM* | 7% | -3% | 6% | -4%
Cc1cccc(N(C)C(=O)c2cc(S(=O)(=O)N3CCCC3)cn2C)c1 | 13% | 4% | 14 | 2 | -3% | x | x | x | x | x
O=C(Nc1nnc(-c2ccco2)o1)c1ccc(S(=O)(=O)N2CCCC2)cc1 | 5µM* | x | 30 | 7 | 1%[11.5 µM] | 0%[10.4 µM] | -6% | 11% | 12% | -15%
CCN(CC)C(=O)c1c(C)[nH]c(=S)c(C#N)c1-c1ccco1 | 10µM* | x | -21 | -1 | 52% | 1% | 1% | 5% | -3% | 8%
Cc1nc(SCC(=O)c2ccccc2)n[nH]1 | 13µM* | -53% | 15 | 63 | 9% | 11% | -11% | 5% | 10% | 3%
Cc1ccccc1CN1CCN(C(=O)c2ccco2)CC1 | 25µM* | 1% | 36 | 33* | 1% | -4%[10.4 µM] | 15% | -5% | 10% | -10%
O=C(CSc1n[nH]c(-c2cccnc2)n1)Nc1ccccc1[N+](=O)[O-] | 25µM* | -6% | 18 | -3 | -4% | u | -7% | -6% | 2% | 5%
COc1cc(/C=C2\SC(c3ccc(C)cc3)=NC2=O)cc(OC)c1O | 14µM* | 25% | -15 | -1 | u | u | -7% | 14µM* | u | u
CC(/C=N/n1c(COc2ccccc2)n[nH]c1=S)=C\c1ccco1 | 15% | 2% | -4 | 1 | -3% | x | x | x | x | x
O=C(c1cnccn1)N1CCC2(CC1)CCN(c1ccccn1)CC2 | 7% | x | x | x | x | x | x | x | x | x
N#CCCOC1(C#CCN2CCCC2)CCCCC1 | -14% | -12% | -11 | -1 | 2% | x | x | x | x | x
CC(C)c1ccc(S(=O)(=O)N2CCN(CC(=O)c3ccc(O)c(O)c3)CC2)cc1 | 13µM* | -3% | 13 | -5 | 5% | 20% | u | u | -28% | -2%
Cc1cccc(C)c1NC(=O)CSc1nnc(-c2ccco2)c(-c2ccco2)n1 | 7.9µM* | u | 14 | 2 | 13% | 0%[10.4 µM] | 15% | u | -23% | u
O=C(Cc1ccccc1)N1CCN(Cc2ccc(F)cc2)CC1 | 28µM* | 3% | 4 | -4 | -2% | 2%[10.4 µM] | 5% | 6% | 18% | 9%
COc1ccccc1-n1c(-c2ccco2)n[nH]c1=S | 14µM* | 11% | 23 | -3 | u | 3%[10.4 µM] | 6% | -3% | 14% | -8%
